NOD2-RIPK2 inh: blocks binding of human NOD2 to RIPK2 | O43353 | inhibition, % at 4.98 µM | hit rate 0.38% among 360,000 | AID 624267 | CHO BLA complementation NOD2-RIPK2, CCF4 ratio; in the data active means inhibition above about 21%
Mcl1-Bid inh: disrupts binding of human Mcl-1 to Bid peptide; hit rate 0.97% among 220,000; TR-FRET Mcl-1/Bid-Dy647 peptide binding, 1536-well; inhibition, % at 21.7 µM; Q07820;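 active means compounds that cut the binding signal by more than half at the single screening dose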;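 further: His-tagged Mcl-1 with europium anti-His antibody binding Bid BH3 peptide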
TLR9-MyD88 inh: TLR9-MyD88 interaction inhibition | Q9NR96+Q99836 | CHO BLA complementation TLR9-MyD88, CCF4 FRET ratio | inhibition, % at 4.98 µM | hit rate 0.21% among 340,000 | AID 504734;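 active means inhibition above the mean over all tested compounds plus 3 SD, cut at about 21% in these data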
Mcl1 Noxa PPI: disrupts binding of human Mcl-1 to Noxa peptide | AID 1022 | TR-FRET Mcl-1/Noxa peptide binding, 2 h | Q07820 | hit rate 1.5% among 220,000 | inhibition, % at 21.7 µM;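 active means compounds that cut the protein-peptide binding signal by more than 50% relative to plate controls in a single-dose test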;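 further: His-tagged Mcl-1 with rhodamine Noxa BH3 peptide and terbium anti-His antibody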
TLR4-MyD88 BLA: inhibitors of human TLR4-MyD88 binding | hit rate 0.18% among 200,000 | HeLa CL3-4 TLR4/MyD88 BLA complementation, FRET ratio | O00206+Q99836 | inhibition, % at 8.4 µM; in the data active means inhibition above about 25%
Target sequence (O00206 whole entry, looked up): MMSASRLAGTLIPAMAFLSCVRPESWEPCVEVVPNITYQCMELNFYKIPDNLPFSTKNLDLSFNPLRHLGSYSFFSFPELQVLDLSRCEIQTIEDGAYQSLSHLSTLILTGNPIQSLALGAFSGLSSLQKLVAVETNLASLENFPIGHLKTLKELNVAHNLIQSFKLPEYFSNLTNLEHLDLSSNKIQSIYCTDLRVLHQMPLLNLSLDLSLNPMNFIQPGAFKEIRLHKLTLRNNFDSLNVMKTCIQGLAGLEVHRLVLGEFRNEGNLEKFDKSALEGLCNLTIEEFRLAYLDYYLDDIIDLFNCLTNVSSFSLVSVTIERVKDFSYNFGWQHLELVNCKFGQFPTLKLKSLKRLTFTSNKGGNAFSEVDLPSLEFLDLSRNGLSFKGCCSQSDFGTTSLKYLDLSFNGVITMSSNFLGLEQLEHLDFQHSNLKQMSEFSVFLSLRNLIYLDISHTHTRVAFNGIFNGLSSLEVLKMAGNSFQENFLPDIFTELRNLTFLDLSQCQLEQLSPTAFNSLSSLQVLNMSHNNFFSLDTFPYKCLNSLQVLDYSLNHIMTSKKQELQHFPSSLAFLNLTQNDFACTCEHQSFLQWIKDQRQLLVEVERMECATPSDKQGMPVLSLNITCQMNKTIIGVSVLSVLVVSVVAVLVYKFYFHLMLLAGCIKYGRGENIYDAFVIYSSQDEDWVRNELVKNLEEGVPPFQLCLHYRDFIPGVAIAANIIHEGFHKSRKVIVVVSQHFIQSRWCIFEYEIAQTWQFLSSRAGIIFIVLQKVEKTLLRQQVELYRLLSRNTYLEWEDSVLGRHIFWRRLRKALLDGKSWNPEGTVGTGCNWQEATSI
Target sequence (Q99836 whole entry, looked up): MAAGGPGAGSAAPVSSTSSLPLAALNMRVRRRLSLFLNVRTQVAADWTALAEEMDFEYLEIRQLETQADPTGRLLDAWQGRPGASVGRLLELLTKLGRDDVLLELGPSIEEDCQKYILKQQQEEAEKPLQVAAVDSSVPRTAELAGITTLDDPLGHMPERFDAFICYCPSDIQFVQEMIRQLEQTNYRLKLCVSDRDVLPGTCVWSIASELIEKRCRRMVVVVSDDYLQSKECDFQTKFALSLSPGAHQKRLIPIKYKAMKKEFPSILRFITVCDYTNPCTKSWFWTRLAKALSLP
Mcl-1 Bim block: inhibitors of Bim-Mcl-1 interaction, human | inhibition, % at 10 µM | Bead-based flow cytometry, Bim peptide-Mcl-1 binding | hit rate 0.1% among 190,000 | AID 1009 | Q07820; in the data active means inhibition above about 40%
NOD2 RIPK2 conf: confirmation of human NOD2-RIPK2 interaction inhibitors; hit rate 70% among 1,200; AID 624370; CHO cells, NOD2-RIPK2 BLA complementation, CCF4 FRET; shares compounds with NOD2-RIPK2 inh; inhibition, % at 4.98 µM;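 active means mean inhibition across replicates above a set limit taken from the earlier primary screen, cut at about 21% in these data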
BLA counter: counter-screen for NOD2-RIPK2 interaction inhibitors: BLA reporter; shares compounds with NOD2-RIPK2 inh; CHO BLA reporter, CCF4 FRET ratio, counterscreen; inhibition, % at 4.98 µM; hit rate 57% among 1,200; AID 624371;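 active means mean inhibition above the low-control mean inhibition plus three low-control SD, cut at about 11% in these data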
Numbers stand for hits. A selection: hits, their analogues and other compounds. The true share with any hit is near 1.8%.

How did CC1(c2ccc3ccccc3c2)NC(=O)N(CC(=O)N2CCCC(C(F)(F)F)C2)C1=O (stereo not drawn) do in these assays?
NOD2-RIPK2 inh: 28; TLR9-MyD88 inh: inactive; NOD2 RIPK2 conf: inactive; BLA counter: inactive

Results for CC1=CC(=O)C(C(C)C)=C/C1=N/OS(=O)(=O)c1ccccc1 ?
NOD2-RIPK2 inh: 59; Mcl1-Bid inh: inactive; TLR9-MyD88 inh: inactive; Mcl1 Noxa PPI: inactive; NOD2 RIPK2 conf: 37; BLA counter: inactive

What do the screens show for `OCCNC(=S)c1ccccc1`?
NOD2-RIPK2 inh: inactive; Mcl1-Bid inh: inactive; TLR9-MyD88 inh: inactive; Mcl1 Noxa PPI: inactive

What do the screens show for `O=C1C=CC2C3C(=O)N(c4ccccc4)C(=O)C3C1N2Cc1ccccc1` (stereo not drawn)?
NOD2-RIPK2 inh: 68; TLR9-MyD88 inh: inactive; NOD2 RIPK2 conf: 75; BLA counter: inactive

How did Fc1ccc(/C=C2\CCCC3=C2Nc2ncnn2C3c2ccc(F)cc2)cc1 (stereo not drawn) do in these assays?
NOD2-RIPK2 inh: 26; Mcl1-Bid inh: inactive; TLR9-MyD88 inh: inactive; Mcl1 Noxa PPI: inactive; TLR4-MyD88 BLA: inactive; Mcl-1 Bim block: inactive; NOD2 RIPK2 conf: inactive; BLA counter: 14

How did Cc1ccc(C2=CC(c3ccccc3)n3ncnc3N2)c(C)c1 (stereo not drawn) do in these assays?
NOD2-RIPK2 inh: inactive; TLR9-MyD88 inh: inactive

What do the screens show for `C=C1C(=O)[C@]23C[C@H]1CCC2[C@@]1(C)C(C[C@@H]3O)[C@](C)(C(=O)OC)CC[C@@H]1OC(C)=O` (stereo partly drawn)?
NOD2-RIPK2 inh: 93; NOD2 RIPK2 conf: 93; BLA counter: 22

What do the screens show for `C=C1C(=O)C23CCC4C(C)(C(=O)OC)CCCC4(C)C2CCC1(O)C3` (stereo not drawn)?
NOD2-RIPK2 inh: 79; TLR9-MyD88 inh: inactive; NOD2 RIPK2 conf: 88; BLA counter: 21

Results for C/C(=N\Nc1ccc([N+](=O)[O-])cc1)c1ccc(N)cc1 ?
NOD2-RIPK2 inh: inactive; Mcl1-Bid inh: inactive; TLR9-MyD88 inh: inactive; Mcl1 Noxa PPI: inactive; TLR4-MyD88 BLA: inactive; Mcl-1 Bim block: inactive

Results for O=C(O)CSc1nc2ccc(Br)cc2[nH]1 ?
NOD2-RIPK2 inh: inactive; TLR9-MyD88 inh: inactive

How did COC(=O)Nc1ccc(SCC(=O)c2cccc([N+](=O)[O-])c2)cc1 do in these assays?
NOD2-RIPK2 inh: 22; TLR9-MyD88 inh: inactive; NOD2 RIPK2 conf: inactive; BLA counter: inactive

Results for O=C(Cn1ncc(Cl)c(Cl)c1=O)N1CCN(S(=O)(=O)c2ccc3ccccc3c2)CC1 ?
NOD2-RIPK2 inh: 50; Mcl1-Bid inh: inactive; TLR9-MyD88 inh: inactive; Mcl1 Noxa PPI: inactive; TLR4-MyD88 BLA: inactive; Mcl-1 Bim block: inactive; NOD2 RIPK2 conf: 68; BLA counter: 15

What do the screens show for `Cc1ccc(CNC(=O)Nc2ccc3c(c2)N(C)C(=O)CS3)cc1`?
NOD2-RIPK2 inh: 27; Mcl1-Bid inh: inactive; TLR9-MyD88 inh: inactive; Mcl1 Noxa PPI: inactive; TLR4-MyD88 BLA: inactive; Mcl-1 Bim block: inactive; NOD2 RIPK2 conf: inactive; BLA counter: inactive

How did Cc1ccc(CS(=O)Cc2ccc(C(=O)N3CCN(C4CCCCC4)CC3)o2)cc1 (stereo not drawn) do in these assays?
NOD2-RIPK2 inh: inactive; TLR9-MyD88 inh: inactive

Results for COc1ccc(-c2ccc(/C=C3\C(=O)N(c4ccccc4)N=C3c3ccccc3)o2)c([N+](=O)[O-])c1 ?
NOD2-RIPK2 inh: inactive; Mcl1-Bid inh: inactive; TLR9-MyD88 inh: inactive; Mcl1 Noxa PPI: inactive; TLR4-MyD88 BLA: inactive; Mcl-1 Bim block: inactive

How did Cc1ccc2cc(C)c(SCC(=O)Nc3cc(C)on3)nc2c1 do in these assays?
NOD2-RIPK2 inh: inactive; TLR9-MyD88 inh: inactive

How did O=c1[nH]c2ccccc2c(O)c1-c1cc2ccccc2oc1=O do in these assays?
Mcl1-Bid inh: inactive; Mcl1 Noxa PPI: inactive; TLR4-MyD88 BLA: inactive; Mcl-1 Bim block: inactive

How did COc1ccc(C2=CC(=O)N(Nc3ccccc3)C2=O)cc1 do in these assays?
NOD2-RIPK2 inh: 42; Mcl1-Bid inh: inactive; Mcl1 Noxa PPI: inactive; TLR4-MyD88 BLA: inactive; Mcl-1 Bim block: inactive; NOD2 RIPK2 conf: 55; BLA counter: inactive

What do the screens show for `CCO[C@H]1OC(C(=O)NCc2ccccc2)=C[C@@H](c2ccc(Br)cc2)[C@@H]1CCCO`?
NOD2-RIPK2 inh: 29; Mcl1-Bid inh: inactive; TLR9-MyD88 inh: inactive; Mcl1 Noxa PPI: inactive; TLR4-MyD88 BLA: inactive; Mcl-1 Bim block: inactive; NOD2 RIPK2 conf: inactive; BLA counter: inactive

Results for O=C(Nc1cccc(C(F)(F)F)c1)c1cncs1 ?
NOD2-RIPK2 inh: inactive; TLR9-MyD88 inh: inactive

How did CN(C)CCC(=O)C(Cc1ccccc1)c1ccccc1 (stereo not drawn) do in these assays?
NOD2-RIPK2 inh: 35; TLR9-MyD88 inh: inactive; NOD2 RIPK2 conf: 28; BLA counter: inactive

How did CCOc1ccc(/C=C2/SC(=S)N(C(C(=O)O)c3ccccc3)C2=O)cc1OCC (stereo not drawn) do in these assays?
NOD2-RIPK2 inh: inactive; Mcl1-Bid inh: inactive; TLR9-MyD88 inh: inactive; Mcl1 Noxa PPI: inactive; TLR4-MyD88 BLA: inactive; Mcl-1 Bim block: inactive

How did COc1ccc(C)c2sc(NC(=O)c3cccc(N4C(=O)CCC4=O)c3)nc12 do in these assays?
NOD2-RIPK2 inh: 22; TLR9-MyD88 inh: inactive; NOD2 RIPK2 conf: inactive; BLA counter: inactive

Results for CCn1c(SCC(=O)Nc2ccc(F)cc2)nnc1C1CC1 ?
NOD2-RIPK2 inh: inactive; TLR9-MyD88 inh: inactive

How did C=C1CC2(OC1=O)c1ccccc1CCc1ccccc12 do in these assays?
NOD2-RIPK2 inh: 84; TLR9-MyD88 inh: inactive; NOD2 RIPK2 conf: 90; BLA counter: 25

Results for O=C1N/C(=C/c2ccc(N3CCOCC3)o2)C(=O)N1c1ccccc1 ?
NOD2-RIPK2 inh: 40; Mcl1-Bid inh: inactive; TLR9-MyD88 inh: inactive; Mcl1 Noxa PPI: inactive; TLR4-MyD88 BLA: inactive; Mcl-1 Bim block: inactive; NOD2 RIPK2 conf: inactive; BLA counter: inactive

What do the screens show for `O=C(CSc1ccsc1[N+](=O)[O-])NCCc1ccc(Cl)cc1`?
NOD2-RIPK2 inh: inactive; Mcl1-Bid inh: inactive; TLR9-MyD88 inh: inactive; Mcl1 Noxa PPI: inactive; TLR4-MyD88 BLA: inactive; Mcl-1 Bim block: inactive

How did CN(C(=O)c1cccc(S(=O)(=O)N2CCCC2)c1)C1CCCCC1 do in these assays?
NOD2-RIPK2 inh: inactive; TLR9-MyD88 inh: inactive

How did Cc1ccc(C(=O)Nc2ccccc2Cl)cc1 do in these assays?
NOD2-RIPK2 inh: inactive; TLR9-MyD88 inh: inactive

Screening results from PubChem.
